# Rows were chosen to be rich in hits. Some 0.32% of all compounds tested hit in one or more screens of this group.
# Mtb BioA inh: inhibitors of Mycobacterium tuberculosis BioA enzyme; purified M. tuberculosis BioA enzyme, plate reader; inhibition, % at 9.99 µM; 0.096% of 360,000 active; in the data active means inhibition above about 40%
# Y pestis TopoI: inhibitors of Yersinia pestis topoisomerase I; Y. pestis Topo-I cleavage product accumulation, plate reader; activity, % at 10 µM; 0.064% of 360,000 active; AID 504884; in the data active means activity above about 50%, passing the limit was not always enough
# TcdB GH inh: inhibitors of Clostridioides difficile toxin B glycohydrolase | TcdB glycohydrolase enzymatic assay, plate reader | inhibition, % at 9.99 µM | 0.24% of 350,000 active; in the data active means inhibition above about 10%
# Hits are given with their value; n = inactive; x = no result given.
SMILES,Mtb BioA inh,Y pestis TopoI,TcdB GH inh
CC(=O)C1=CCC(c2ccc(Br)cc2)N(S(=O)(=O)c2ccc(C)cc2)C1 (stereo not drawn),n,x,n
Oc1ccccc1Cn1nnc2ccccc21,n,n,n
C[C@@H]1CCCCO[C@@H](CN(C)C(=O)Nc2ccc3c(c2)OCO3)[C@H](C)CN([C@@H](C)CO)C(=O)c2cc(NC(=O)Nc3ccc4c(c3)OCO4)ccc2O1,n,x,n
Cc1cc(O)c2c(c1)C(=O)C13C(=C2O)C(=O)[C@H]2[C@@H](O)[C@@H]1[C@H]1[C@H](O)[C@@H]3C(=O)C3=C(O)c4c(O)cc(C)cc4C(=O)C312 (stereo partly drawn),n,403,x
C[C@@H]1CN([C@H](C)CO)S(=O)(=O)c2ccc(-c3ccncc3)cc2O[C@@H]1CN(C)Cc1ccc(Oc2ccccc2)cc1,n,x,11
CCOC(=O)Cn1c(C(F)(F)F)nc2nc(Cl)c(Cl)nc21,x,n,12
CCc1ccc(Nc2n[n+](-c3ccccc3)c(-c3ccc(SC)cc3)s2)cc1,n,n,n
O=C(Nc1cc(F)ccc1F)N[C@@H]1CC[C@H](CCn2cc(C3CCCC3)nn2)O[C@@H]1CO,x,x,n
CS(=O)(=O)N1CC(=O)N2[C@H](C1)[C@@H](c1ccc(C#CCc3ccccc3)cc1)[C@@H]2CO,x,x,n
CCCCn1c(N)c(N(CC)C(=O)c2cccs2)c(=O)[nH]c1=O,n,n,11
O=C([C@H]1[C@H](CO)[C@H]2Cn3c(ccc(-c4ccccc4F)c3=O)[C@@H]1N2C(=O)C1CCC1)N1CCOCC1,n,x,n
COc1ccc(NC2CCCN(C(=O)c3ccc(C(C)=O)cc3)C2)cc1 (stereo not drawn),n,n,n
O=C(CSc1nnc(COc2ccc(Cl)cc2)o1)N1CCCC1,n,n,n
COc1ccc(CN(C)Cc2cc(=O)oc3cc(C)c(C(C)C)cc23)cc1OC,n,n,n
NS(=O)(=O)c1cccc(NC(=O)c2ccc(NS(=O)(=O)c3cccc([N+](=O)[O-])c3)cc2)c1,n,n,12
Cc1ccc(S(=O)(=O)Oc2ccccc2/C=C2\SC(=O)NC2=O)cc1,x,n,11
Cc1ccc(C(=O)Nc2scc(-c3ccccc3)c2C(=O)O)cc1,n,n,12
O=C(C[C@@H]1CC[C@@H]2[C@H](COC[C@@H](O)CN2C(=O)c2ccccn2)O1)NC1CCC1,n,x,27
Cc1ccc(S(=O)(=O)N(C)C[C@@H]2OCCCC[C@@H](C)Oc3ccc(NC(=O)c4ccncc4)cc3C(=O)N([C@@H](C)CO)C[C@@H]2C)cc1,n,x,n
C[C@@H]1CN([C@H](C)CO)C(=O)c2c(c3ccccc3n2C)-c2ccccc2CO[C@@H]1CN(C)CC1CCCCC1,x,x,n
O=C(Nc1cc(F)ccc1F)c1ccc(-n2cncn2)c([N+](=O)[O-])c1,n,n,n
C[C@@H]1CN([C@@H](C)CO)S(=O)(=O)c2ccc(-c3ccncc3)cc2O[C@H]1CN(C)Cc1ccccc1,n,x,n
CNC(=O)C[C@@H]1CC[C@H]2[C@@H](COC[C@H](O)CN2C(=O)Nc2ccc(Cl)c(Cl)c2)O1,n,x,n
COc1ccc(S(=O)(=O)N(C)C[C@@H]2Oc3c(NS(=O)(=O)c4cn(C)cn4)cccc3C(=O)N([C@H](C)CO)C[C@@H]2C)cc1,n,x,n
C[C@H]1CN([C@@H](C)CO)C(=O)c2cccc(NC(=O)c3nc4ccccc4s3)c2O[C@@H]1CN(C)C(=O)Nc1ccccc1,n,x,n
SMILES,Mtb BioA inh,Y pestis TopoI,TcdB GH inh
CC(=O)C1=CCC(c2ccc(C)cc2)N(S(=O)(=O)c2ccc(C)cc2)C1 (stereo not drawn),n,x,12
CCn1c(C)nc2cc(C(=O)N/N=C/c3ccc(OC)cc3)ccc21,x,n,n
CC(C)(C)C(=O)Nc1scc(-c2ccc(-c3ccccc3)cc2)c1C(=O)O,n,n,n
O=C(C[C@H]1CC[C@H]2[C@@H](COC[C@H](O)CN2C(=O)Nc2ccc(Cl)c(Cl)c2)O1)NCc1ccncc1,n,x,13
CC(C)NC(=O)Nc1ccc2c(c1)CC(=O)N([C@@H](C)CO)C[C@H](C)[C@@H](CN(C)CC1CC1)O2,n,x,n
C[C@H]1CN([C@@H](C)CO)S(=O)(=O)c2ccc(-c3ccncc3)cc2O[C@@H]1CN(C)Cc1ccc(Oc2ccccc2)cc1,n,x,20
O=C(Nc1ccc2oc(=O)ccc2c1)c1cc2ccccc2o1,n,n,x
COc1ccccc1C=C1SC(=S)NC1=O,x,n,11
CCOc1ccc(NC(=O)c2cccs2)c([N+](=O)[O-])c1,n,n,x
CN1C(=O)CSc2ccc(NC(=O)N3CCc4ccccc43)cc21,n,n,16
C[C@@H]1CN([C@H](C)CO)C(=O)c2ccccc2-c2ccccc2CO[C@@H]1CN(C)C(=O)CCN(C)C,n,x,n
O=C(CSc1nnc(COc2ccc(Cl)cc2)o1)N1c2ccccc2CCc2ccccc21,x,61,x
Nc1ccc(OCCCc2c(N)nc(N)nc2N)cc1,n,n,12
CCCCCCCN1C(N(C)C)=NC[C@@H]1Cc1ccccc1,n,n,13
C[C@@H]1CN([C@H](C)CO)C(=O)c2c(c3ccccc3n2C)-c2ccccc2CO[C@@H]1CN(C)C(=O)c1ccccc1,n,x,n
O=C(N/N=C/c1cccc([N+](=O)[O-])c1)c1ccc(Br)cc1,x,n,11
COc1ccc(CN(C)C[C@@H]2OCCCC[C@H](C)Oc3ccc(NC(=O)NC4CCCCC4)cc3C(=O)N([C@H](C)CO)C[C@H]2C)cc1,n,x,n
O=C(NCc1ccccc1)C1Cc2c(-c3cccc(F)c3)ccnc2O1 (stereo not drawn),n,n,11
c1ccc(CSc2nnc(-c3cccnc3)o2)cc1,x,n,x
O=C(C[C@@H]1C[C@@H]2c3cc(NC(=O)CC4CC4)ccc3O[C@@H]2[C@@H](CO)O1)NCC1CC1,n,x,n
C[C@@H]1CN([C@H](C)CO)C(=O)c2cc(-c3cccc(F)c3)cnc2O[C@@H]1CN(C)S(=O)(=O)c1cccc(F)c1,n,x,n
Cc1ccc(/C=C/C(=O)N2CCC(Cc3ccccc3)CC2)cc1,x,51,x
Cc1cccc(-c2nnc(SCC#N)n2Cc2ccccc2)c1,n,n,x
C[C@@H]1CCCCO[C@H](CN(C)S(=O)(=O)c2ccc(Cl)cc2)[C@@H](C)CN([C@H](C)CO)C(=O)c2cc(NC(=O)CCC(F)(F)F)ccc2O1,n,x,n
CCCCn1c(N)c(N(CC)C(=O)c2ccncc2)c(=O)[nH]c1=O,n,n,n
SMILES,Mtb BioA inh,Y pestis TopoI,TcdB GH inh
CCCNS(=O)(=O)c1ccc(OCC(=O)OC)cc1,n,n,x
C[C@@H]1CN([C@H](C)CO)C(=O)Cc2cc(NC(=O)CCC(F)(F)F)ccc2O[C@@H]1CN(C)C(=O)Nc1ccc2c(c1)OCO2,n,x,n
COc1ccc(-c2cnc3c(c2)C(=O)N([C@H](C)CO)C[C@H](C)[C@@H](CN(C)C(=O)C2CCCCC2)O3)cc1,n,x,n
CC(C)NC(=O)N(C)C[C@@H]1Oc2ncc(C#Cc3ccc(F)cc3)cc2C(=O)N([C@@H](C)CO)C[C@@H]1C,n,x,n
COc1ccc(NC(=O)c2ccc(-n3cncn3)c([N+](=O)[O-])c2)cc1,n,n,n
CCn1c(C)nc2cc(C(=O)N/N=C/c3ccc(O)cc3)ccc21,x,n,14
C[C@H](NC(=O)C[C@@H]1CC[C@H](NC(=O)C2CCC2)[C@H](CO)O1)c1ccccc1,n,x,n
CN1C(=O)c2cc(NC(=O)c3ccc(F)cc3)ccc2OC[C@H]2O[C@@H](CC(=O)NCC3CCCCC3)CC[C@@H]21,n,x,n
C[C@@H]1CN([C@H](C)CO)S(=O)(=O)c2ccc(Br)cc2O[C@@H]1CN(C)Cc1cccnc1,n,x,n
Cc1ccc(NS(=O)(=O)c2ccc3c(c2)n(C)c(=O)n3C)c(C)c1,n,n,n
CO[C@@H]1CN(C)C(=O)c2cc(NC(=O)Nc3ccc4c(c3)OCO4)ccc2OC[C@H](C)NC[C@H]1C,n,x,n
O=C(C[C@@H]1CC[C@H]2[C@@H](COC[C@H](O)CN2C(=O)Nc2ccc(Cl)c(Cl)c2)O1)NCc1ccncc1,n,x,n
CN(C)S(=O)(=O)c1ccc(NC(=O)c2cc3ccccc3o2)cc1,44,n,x
O=C(NC1CCN(Cc2ccccc2)CC1)c1ccc2c(c1)OCCCO2,x,70,n
CC(=O)c1cccc(-c2ccnc3c2CC(C(=O)NCc2ccccc2)O3)c1 (stereo not drawn),n,n,10
Cc1ccc(NC(=O)N2CCc3ccccc32)cc1C,x,n,n
